Legend:
[1] = molecular target: T1, Inhibitor of nuclear factor kappa-B kinase subunit epsilon (Homo sapiens) (UniProt Q14164); settings: at 1 µM;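 also: reported values are averaged percent inhibition figures against human IKKε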
T1 sequence (whole entry): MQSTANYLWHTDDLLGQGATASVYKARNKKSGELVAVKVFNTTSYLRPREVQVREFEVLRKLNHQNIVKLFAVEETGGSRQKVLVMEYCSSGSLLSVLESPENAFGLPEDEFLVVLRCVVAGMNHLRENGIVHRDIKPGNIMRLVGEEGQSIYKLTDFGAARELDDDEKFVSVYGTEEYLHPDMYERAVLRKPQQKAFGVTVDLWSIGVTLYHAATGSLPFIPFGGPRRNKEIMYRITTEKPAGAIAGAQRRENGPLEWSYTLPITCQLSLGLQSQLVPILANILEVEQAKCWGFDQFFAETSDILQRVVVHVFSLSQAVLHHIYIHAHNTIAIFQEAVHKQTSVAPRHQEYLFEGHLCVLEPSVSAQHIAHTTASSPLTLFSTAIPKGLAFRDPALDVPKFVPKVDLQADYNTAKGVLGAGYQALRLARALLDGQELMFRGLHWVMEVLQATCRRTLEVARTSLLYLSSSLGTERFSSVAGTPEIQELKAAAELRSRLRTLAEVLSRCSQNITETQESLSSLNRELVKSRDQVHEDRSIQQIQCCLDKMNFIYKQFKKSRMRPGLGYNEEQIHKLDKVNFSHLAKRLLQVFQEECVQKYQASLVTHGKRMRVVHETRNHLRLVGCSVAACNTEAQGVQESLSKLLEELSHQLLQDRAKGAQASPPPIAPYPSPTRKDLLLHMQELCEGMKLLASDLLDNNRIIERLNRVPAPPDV

[2] = molecular target: T2, Serine/threonine-protein kinase Nek1 (Homo sapiens) (UniProt Q96PY6); settings: at 0.1 µM
T2 sequence (whole entry): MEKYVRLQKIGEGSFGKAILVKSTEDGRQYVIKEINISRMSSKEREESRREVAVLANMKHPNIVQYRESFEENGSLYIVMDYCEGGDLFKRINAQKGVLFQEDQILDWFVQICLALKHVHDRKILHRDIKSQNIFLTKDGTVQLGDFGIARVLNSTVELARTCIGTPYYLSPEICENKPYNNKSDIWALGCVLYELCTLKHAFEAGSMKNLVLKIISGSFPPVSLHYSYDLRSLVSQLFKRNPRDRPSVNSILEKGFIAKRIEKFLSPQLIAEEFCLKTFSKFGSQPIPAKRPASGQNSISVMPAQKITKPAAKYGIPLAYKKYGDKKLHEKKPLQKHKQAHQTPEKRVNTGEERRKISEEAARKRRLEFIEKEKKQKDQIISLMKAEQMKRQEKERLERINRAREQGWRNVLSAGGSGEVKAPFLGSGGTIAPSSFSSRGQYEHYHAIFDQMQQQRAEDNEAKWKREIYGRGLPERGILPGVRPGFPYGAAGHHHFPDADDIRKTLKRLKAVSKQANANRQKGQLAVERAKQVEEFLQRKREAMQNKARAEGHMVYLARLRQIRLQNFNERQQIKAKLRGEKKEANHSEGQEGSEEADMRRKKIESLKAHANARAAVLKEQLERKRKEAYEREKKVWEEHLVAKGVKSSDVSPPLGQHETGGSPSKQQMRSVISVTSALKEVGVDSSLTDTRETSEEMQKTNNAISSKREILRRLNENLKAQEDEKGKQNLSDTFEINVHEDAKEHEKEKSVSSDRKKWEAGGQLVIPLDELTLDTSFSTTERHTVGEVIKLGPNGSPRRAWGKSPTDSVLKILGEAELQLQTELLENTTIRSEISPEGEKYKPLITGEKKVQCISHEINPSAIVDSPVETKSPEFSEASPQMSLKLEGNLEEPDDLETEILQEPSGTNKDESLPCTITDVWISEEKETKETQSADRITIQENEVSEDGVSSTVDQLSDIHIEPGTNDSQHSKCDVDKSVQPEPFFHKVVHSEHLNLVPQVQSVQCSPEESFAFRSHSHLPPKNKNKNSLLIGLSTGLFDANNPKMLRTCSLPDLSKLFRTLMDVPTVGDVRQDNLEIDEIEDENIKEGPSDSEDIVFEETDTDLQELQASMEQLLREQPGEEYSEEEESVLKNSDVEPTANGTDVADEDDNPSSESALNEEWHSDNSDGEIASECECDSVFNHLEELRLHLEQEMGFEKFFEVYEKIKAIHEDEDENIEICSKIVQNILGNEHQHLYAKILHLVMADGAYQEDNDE

[3] = molecular target: T2, Serine/threonine-protein kinase Nek1 (Homo sapiens); settings: at 1 µM
[4] = molecular target: T3, Serine/threonine-protein kinase Nek2 (Homo sapiens) (UniProt P51955); settings: at 0.1 µM
T3 sequence (whole entry): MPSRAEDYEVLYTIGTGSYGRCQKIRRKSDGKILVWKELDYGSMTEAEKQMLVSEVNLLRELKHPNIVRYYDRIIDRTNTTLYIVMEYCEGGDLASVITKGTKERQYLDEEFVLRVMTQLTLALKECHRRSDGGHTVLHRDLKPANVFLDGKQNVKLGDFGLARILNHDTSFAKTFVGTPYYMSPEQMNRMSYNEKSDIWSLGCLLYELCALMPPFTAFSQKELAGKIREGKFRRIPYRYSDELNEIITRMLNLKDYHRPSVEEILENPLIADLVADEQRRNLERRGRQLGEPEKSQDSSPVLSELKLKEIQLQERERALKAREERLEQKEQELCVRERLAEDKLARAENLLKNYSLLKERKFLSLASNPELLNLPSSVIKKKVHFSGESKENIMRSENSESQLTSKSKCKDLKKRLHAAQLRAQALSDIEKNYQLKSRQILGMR

[5] = molecular target: T3, Serine/threonine-protein kinase Nek2 (Homo sapiens); settings: at 1 µM
[6] = molecular target: Serine/threonine-protein kinase Nek6 (Homo sapiens) (UniProt Q9HC98); settings: at 0.1 µM
[7] = molecular target: Serine/threonine-protein kinase Nek6 (Homo sapiens) (UniProt Q9HC98); settings: at 1 µM
[8] = molecular target: Serine/threonine-protein kinase Nek7 (Homo sapiens) (UniProt Q8TDX7); settings: at 0.1 µM
[9] = molecular target: Serine/threonine-protein kinase Nek7 (Homo sapiens) (UniProt Q8TDX7); settings: at 1 µM
[10] = molecular target: T4, Serine/threonine-protein kinase Nek9 (Homo sapiens) (UniProt Q8TD19); settings: at 0.1 µM
T4 sequence (whole entry): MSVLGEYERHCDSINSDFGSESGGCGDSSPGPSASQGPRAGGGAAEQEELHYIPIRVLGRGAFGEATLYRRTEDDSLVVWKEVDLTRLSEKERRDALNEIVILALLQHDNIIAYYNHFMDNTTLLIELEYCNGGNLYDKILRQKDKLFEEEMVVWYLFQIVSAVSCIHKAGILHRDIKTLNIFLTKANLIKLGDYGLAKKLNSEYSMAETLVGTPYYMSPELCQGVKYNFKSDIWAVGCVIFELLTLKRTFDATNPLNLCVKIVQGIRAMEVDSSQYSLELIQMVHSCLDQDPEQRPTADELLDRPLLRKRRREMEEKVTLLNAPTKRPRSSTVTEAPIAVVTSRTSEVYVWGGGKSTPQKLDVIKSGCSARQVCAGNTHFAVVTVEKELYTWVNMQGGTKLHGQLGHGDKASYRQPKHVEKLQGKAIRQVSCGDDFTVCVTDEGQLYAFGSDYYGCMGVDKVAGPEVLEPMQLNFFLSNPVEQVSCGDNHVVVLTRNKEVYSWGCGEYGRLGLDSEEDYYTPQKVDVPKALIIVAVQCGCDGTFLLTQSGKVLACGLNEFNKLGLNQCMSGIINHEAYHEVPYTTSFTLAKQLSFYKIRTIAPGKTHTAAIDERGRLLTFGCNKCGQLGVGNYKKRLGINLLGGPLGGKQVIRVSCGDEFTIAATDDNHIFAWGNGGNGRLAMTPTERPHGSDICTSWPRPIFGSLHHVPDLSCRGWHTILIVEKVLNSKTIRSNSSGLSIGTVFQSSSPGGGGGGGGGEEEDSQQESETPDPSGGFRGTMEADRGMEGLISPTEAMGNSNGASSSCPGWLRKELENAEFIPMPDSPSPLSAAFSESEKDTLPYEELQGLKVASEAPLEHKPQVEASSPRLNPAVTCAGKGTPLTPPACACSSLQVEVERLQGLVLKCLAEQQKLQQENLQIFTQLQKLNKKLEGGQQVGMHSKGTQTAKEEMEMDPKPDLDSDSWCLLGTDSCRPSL

[11] = molecular target: T4, Serine/threonine-protein kinase Nek9 (Homo sapiens); settings: at 1 µM
[12] = molecular target: Serine/threonine-protein kinase PLK1 (Homo sapiens) (UniProt P53350); settings: at 0.1 µM
[13] = molecular target: Serine/threonine-protein kinase PLK1 (Homo sapiens) (UniProt P53350); settings: at 1 µM
[14] = molecular target: T5, Dual specificity protein kinase TTK (Homo sapiens) (UniProt P33981); settings: at 0.1 µM
T5 sequence (whole entry): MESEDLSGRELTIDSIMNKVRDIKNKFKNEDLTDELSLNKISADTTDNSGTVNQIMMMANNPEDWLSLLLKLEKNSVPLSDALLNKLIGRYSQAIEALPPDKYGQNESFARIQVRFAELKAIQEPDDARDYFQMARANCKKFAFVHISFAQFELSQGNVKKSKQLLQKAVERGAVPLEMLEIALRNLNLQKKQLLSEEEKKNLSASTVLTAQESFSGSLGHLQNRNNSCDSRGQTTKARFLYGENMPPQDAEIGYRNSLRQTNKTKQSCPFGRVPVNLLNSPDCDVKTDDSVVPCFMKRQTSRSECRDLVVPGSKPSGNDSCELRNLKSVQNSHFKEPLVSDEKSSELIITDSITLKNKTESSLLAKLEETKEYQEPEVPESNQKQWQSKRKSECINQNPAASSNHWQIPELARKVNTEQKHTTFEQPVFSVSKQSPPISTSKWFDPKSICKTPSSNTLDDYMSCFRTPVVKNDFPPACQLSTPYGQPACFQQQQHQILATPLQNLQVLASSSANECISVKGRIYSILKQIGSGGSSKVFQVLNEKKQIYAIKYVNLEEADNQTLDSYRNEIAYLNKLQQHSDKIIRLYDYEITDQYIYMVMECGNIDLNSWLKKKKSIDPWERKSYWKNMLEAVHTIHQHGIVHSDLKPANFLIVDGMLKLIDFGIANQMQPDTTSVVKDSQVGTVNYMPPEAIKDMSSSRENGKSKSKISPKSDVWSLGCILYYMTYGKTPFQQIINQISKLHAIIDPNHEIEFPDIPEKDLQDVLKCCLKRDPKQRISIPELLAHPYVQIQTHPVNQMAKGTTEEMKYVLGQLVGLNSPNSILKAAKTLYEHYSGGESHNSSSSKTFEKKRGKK

[15] = tested on: T6, Receptor-type tyrosine-protein kinase FLT3 (Homo sapiens), P36888 [D835Y]; settings: at 1 µM
T6 sequence (whole entry): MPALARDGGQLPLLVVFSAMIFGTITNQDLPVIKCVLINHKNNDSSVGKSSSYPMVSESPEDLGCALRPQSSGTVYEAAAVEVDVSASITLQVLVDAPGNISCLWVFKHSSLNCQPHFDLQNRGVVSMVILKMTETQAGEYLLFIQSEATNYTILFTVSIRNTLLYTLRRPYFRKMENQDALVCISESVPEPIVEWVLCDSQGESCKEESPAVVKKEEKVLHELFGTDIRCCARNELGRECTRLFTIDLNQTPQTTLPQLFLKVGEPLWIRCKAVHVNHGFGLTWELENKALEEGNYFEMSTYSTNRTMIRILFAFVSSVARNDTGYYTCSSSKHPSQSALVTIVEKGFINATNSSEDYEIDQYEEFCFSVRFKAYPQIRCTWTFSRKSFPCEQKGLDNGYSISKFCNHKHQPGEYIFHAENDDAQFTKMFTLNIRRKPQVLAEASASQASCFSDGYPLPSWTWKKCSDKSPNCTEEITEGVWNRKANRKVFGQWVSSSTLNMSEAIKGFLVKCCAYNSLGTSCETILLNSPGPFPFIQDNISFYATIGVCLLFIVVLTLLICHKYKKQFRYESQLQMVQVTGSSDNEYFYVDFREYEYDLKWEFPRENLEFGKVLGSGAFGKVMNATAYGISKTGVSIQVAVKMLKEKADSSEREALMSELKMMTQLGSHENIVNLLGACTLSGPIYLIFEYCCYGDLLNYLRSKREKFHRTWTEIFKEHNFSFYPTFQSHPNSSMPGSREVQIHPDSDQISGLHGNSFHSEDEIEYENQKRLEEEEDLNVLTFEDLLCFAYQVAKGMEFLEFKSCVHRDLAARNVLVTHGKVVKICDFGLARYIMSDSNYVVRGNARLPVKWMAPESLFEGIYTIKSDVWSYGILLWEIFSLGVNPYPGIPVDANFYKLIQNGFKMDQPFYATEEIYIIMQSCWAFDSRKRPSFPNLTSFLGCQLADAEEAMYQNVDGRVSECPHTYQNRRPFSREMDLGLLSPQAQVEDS

[16] = molecular target: Vascular endothelial growth factor receptor 3 (Homo sapiens) (UniProt P35916); settings: at 0.1 µM
[17] = molecular target: Vascular endothelial growth factor receptor 3 (Homo sapiens) (UniProt P35916); settings: at 1 µM
[18] = molecular target: Macrophage colony-stimulating factor 1 receptor (Homo sapiens) (UniProt P07333); settings: at 0.1 µM
[19] = molecular target: Macrophage colony-stimulating factor 1 receptor (Homo sapiens) (UniProt P07333); settings: at 1 µM
[20] = molecular target: Tyrosine-protein kinase Fyn (Homo sapiens) (UniProt P06241); settings: at 0.1 µM
Chain of Tyrosine-protein kinase Fyn (Homo sapiens) (P06241 2-537 limits assumed): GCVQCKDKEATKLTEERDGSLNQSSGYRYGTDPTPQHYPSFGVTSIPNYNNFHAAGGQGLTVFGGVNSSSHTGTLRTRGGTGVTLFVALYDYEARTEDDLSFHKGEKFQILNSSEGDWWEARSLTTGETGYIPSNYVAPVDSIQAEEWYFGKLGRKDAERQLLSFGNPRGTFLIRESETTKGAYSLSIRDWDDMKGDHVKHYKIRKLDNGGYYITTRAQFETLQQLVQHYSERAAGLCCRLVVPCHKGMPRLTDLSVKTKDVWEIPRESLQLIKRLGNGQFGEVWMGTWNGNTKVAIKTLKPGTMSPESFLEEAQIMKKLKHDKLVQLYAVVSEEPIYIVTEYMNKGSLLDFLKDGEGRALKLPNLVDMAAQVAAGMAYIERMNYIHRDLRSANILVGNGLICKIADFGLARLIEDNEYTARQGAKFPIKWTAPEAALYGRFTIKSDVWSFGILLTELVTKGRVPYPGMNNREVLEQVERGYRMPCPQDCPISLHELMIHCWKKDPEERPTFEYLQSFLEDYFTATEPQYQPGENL

Chain of Serine/threonine-protein kinase Nek7 (Homo sapiens) (Q8TDX7 whole entry, looked up): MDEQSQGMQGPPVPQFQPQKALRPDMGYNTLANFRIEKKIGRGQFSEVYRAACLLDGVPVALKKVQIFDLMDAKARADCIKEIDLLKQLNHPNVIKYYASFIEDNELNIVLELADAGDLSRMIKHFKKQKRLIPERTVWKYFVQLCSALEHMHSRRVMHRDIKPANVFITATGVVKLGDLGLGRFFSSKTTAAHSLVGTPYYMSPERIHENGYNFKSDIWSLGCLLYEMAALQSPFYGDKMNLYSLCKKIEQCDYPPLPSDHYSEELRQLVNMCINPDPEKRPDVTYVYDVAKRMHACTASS
Chain of Serine/threonine-protein kinase PLK1 (Homo sapiens) (P53350 whole entry): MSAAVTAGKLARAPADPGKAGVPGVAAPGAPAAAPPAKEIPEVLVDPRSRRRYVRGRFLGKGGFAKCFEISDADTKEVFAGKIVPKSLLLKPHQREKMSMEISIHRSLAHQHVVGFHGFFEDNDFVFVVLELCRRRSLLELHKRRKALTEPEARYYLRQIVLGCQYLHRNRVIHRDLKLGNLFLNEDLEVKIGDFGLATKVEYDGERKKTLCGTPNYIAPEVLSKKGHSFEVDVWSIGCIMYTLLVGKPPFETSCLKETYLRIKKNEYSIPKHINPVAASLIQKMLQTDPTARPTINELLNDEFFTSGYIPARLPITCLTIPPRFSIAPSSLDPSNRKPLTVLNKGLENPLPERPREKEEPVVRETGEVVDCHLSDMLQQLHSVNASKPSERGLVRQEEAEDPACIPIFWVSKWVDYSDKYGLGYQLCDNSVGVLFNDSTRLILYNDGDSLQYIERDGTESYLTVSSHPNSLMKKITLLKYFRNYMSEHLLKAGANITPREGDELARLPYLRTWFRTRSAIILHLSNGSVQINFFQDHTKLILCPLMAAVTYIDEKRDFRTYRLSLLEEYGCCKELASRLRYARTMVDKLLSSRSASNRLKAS
Chain of Vascular endothelial growth factor receptor 3 (Homo sapiens) (P35916 whole entry): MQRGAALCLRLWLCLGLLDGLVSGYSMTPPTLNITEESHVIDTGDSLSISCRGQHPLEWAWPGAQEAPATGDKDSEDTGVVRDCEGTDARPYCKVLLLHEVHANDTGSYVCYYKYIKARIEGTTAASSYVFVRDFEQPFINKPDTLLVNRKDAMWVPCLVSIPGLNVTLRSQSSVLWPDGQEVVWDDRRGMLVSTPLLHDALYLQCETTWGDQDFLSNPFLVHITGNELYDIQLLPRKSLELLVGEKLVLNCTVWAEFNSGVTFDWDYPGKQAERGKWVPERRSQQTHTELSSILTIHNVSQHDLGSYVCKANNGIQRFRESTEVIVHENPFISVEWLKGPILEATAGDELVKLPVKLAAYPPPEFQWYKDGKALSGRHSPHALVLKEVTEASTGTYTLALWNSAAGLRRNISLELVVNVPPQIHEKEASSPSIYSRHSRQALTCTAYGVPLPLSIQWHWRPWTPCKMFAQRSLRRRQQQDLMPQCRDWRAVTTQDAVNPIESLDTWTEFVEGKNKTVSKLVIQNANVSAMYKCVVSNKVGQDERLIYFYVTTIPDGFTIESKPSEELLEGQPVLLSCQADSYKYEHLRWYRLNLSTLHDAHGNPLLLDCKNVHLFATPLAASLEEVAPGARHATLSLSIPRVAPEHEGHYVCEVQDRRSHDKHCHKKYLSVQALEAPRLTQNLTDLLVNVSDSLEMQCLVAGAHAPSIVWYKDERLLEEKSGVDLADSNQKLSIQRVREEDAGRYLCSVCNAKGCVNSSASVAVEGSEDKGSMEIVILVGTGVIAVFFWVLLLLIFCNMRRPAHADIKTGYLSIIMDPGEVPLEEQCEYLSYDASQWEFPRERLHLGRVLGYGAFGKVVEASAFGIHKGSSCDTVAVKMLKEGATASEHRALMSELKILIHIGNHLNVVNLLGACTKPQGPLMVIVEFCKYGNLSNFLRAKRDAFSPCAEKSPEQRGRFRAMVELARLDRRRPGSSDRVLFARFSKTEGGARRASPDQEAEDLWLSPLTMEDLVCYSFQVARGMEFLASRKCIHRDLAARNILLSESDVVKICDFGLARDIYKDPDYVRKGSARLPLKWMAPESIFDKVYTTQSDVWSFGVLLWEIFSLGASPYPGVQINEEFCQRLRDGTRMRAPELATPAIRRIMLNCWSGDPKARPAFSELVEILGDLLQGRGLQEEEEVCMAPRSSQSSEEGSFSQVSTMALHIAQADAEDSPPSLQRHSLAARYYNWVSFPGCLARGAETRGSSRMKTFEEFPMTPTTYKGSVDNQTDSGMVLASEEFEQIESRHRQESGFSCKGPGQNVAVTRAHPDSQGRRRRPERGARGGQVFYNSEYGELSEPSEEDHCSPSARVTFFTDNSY
Chain of Serine/threonine-protein kinase Nek6 (Homo sapiens) (Q9HC98 whole entry): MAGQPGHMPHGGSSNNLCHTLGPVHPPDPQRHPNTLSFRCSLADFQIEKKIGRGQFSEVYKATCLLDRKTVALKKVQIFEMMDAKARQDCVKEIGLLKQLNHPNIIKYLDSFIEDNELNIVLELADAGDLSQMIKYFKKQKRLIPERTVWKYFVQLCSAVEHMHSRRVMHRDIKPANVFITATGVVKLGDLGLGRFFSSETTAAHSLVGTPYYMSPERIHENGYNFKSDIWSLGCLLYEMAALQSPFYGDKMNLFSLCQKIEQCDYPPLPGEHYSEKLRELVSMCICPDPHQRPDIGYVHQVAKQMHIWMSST
Chain of Macrophage colony-stimulating factor 1 receptor (Homo sapiens) (P07333 whole entry): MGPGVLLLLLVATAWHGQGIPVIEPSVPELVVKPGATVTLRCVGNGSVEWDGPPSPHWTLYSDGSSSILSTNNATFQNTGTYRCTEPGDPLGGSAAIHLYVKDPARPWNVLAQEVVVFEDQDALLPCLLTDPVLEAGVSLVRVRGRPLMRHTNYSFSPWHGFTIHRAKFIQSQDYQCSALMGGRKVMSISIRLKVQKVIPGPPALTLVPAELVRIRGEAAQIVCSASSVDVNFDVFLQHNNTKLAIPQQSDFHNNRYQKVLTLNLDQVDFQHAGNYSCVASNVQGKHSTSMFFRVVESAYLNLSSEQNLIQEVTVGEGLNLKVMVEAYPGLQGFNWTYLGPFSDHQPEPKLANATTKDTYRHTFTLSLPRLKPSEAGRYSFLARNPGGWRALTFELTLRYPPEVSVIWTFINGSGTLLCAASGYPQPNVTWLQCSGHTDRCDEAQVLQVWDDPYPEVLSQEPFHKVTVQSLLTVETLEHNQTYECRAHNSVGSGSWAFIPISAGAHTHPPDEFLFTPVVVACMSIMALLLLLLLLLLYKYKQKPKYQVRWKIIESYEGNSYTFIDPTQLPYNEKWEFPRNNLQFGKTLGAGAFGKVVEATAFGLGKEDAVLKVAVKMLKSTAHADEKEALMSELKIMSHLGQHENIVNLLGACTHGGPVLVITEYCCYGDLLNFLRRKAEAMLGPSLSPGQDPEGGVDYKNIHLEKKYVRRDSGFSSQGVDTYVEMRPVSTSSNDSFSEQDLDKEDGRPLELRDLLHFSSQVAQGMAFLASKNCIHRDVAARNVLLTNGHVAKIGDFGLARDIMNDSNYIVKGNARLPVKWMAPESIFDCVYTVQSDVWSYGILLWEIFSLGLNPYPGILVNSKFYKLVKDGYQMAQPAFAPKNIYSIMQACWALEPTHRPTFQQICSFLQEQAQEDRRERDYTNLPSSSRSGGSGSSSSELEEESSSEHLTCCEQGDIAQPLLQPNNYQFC

| SMILES | inhibition [1] [%] | inhibition [2] [%] | inhibition [3] [%] | inhibition [4] [%] | inhibition [5] [%] | inhibition [6] [%] | inhibition [7] [%] | inhibition [8] [%] | inhibition [9] [%] | inhibition [10] [%] | inhibition [11] [%] | inhibition [12] [%] | inhibition [13] [%] | inhibition [14] [%] | inhibition [15] [%] | inhibition [16] [%] | inhibition [17] [%] | inhibition [18] [%] | inhibition [19] [%] | inhibition [20] [%] |
| --- | --- | --- | --- | --- | --- | --- | --- | --- | --- | --- | --- | --- | --- | --- | --- | --- | --- | --- | --- | --- |
| NS(=O)(=O)c1cccc(Nc2cc(-c3ccc(F)cc3)n[nH]2)c1 | 8.08 | 1.79 | 3.87 | 4.43 | 6.1 | 2.48 | 6.59 | 4.33 | 4.76 | 10.6 | 9.48 | 3.38 | 3.33 | 5.88 | 13.9 | -0.78 | 2.02 | 3.25 | 16.6 | 1.7 |
| Cc1nc(-c2ccccc2)n2nc(NCCCN3CCOCC3)ncc12 | 6.26 | 1.82 | 1.68 | 3.14 | 1.97 | -0.18 | 3.25 | 1.2 | 2.34 | 7.69 | 8.77 | 3.18 | 3.22 | 6.18 | 1.89 | 2.75 | 2.24 | 1.73 | 10.9 | 1.73 |
| Nc1nccc(C#Cc2cncnc2Nc2ccc(OCc3cccc(F)c3)c(Cl)c2)n1 | 6.36 | 2.09 | 3.18 | 4.14 | 5.98 | 1.4 | -0.89 | 3.1 | 3.35 | 8.89 | 1.53 | 3.36 | 3.68 | 5.31 | 7.19 | 3.89 | 0.33 | 2.3 | 5.18 | -0.31 |
